Compound activity: PubChem BioAssay, National Center for Advancing Translational Sciences (NCATS)
Sampled rows, rich in hits. Any-hit rate of the full collection: about 10%.
Luciferase inh – Firefly luciferase inhibition profiling of diverse chemical library using quantitative high-throughput screening | Luciferin 4-monooxygenase (Photinus pyralis), P08659 | purified P. pyralis luciferase, luminescence, biochemical | Potency, µM (highest dose often 115 µM), most hits filed as inhibitors | hit rate 2.5% among 76,000; further: nearly all actives have a fitted effect of over 65% in size
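Purified 10nM P. pyralis luciferase with 10uM D-luciferin and 10uM ATP in 50mM Tris acetate pH 7.5, 10mM Mg acetate, 0.01% Tween-20, 0.05% BSA. qHTS titration; luminescence read by CCD imager.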
hNpr1 antagonist – Natriuretic polypeptide receptor (hNpr1) antagonism - Primary qHTS; AID 1347048, 2019; Atrial natriuretic peptide receptor 1 (Homo sapiens), P16066; HEK293 hNpr1 GloSensor cGMP, ANP-stimulated luminescence; hit rate 1.6% among 76,000; Potency, µM (highest dose often 46.3 µM), for inactives: at the top dose activity change, negative = inhibition, hits mostly inhibitors; calls by dose curve; further: nearly all actives have a fitted effect of over 60% in size
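Compound pre-incubated 30 min at room temperature on GloSensor-loaded HEK293 cells stably carrying hNpr1 and the pGS-40F cGMP biosensor. Stimulation uses hNppA at 0.1 nM final; luminescence is taken at baseline and 20 min post-agonist.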
GPT2 inhibitor – Primary qHTS assay for inhibitors of Glutamate pyruvate transaminase 2 (GPT2) | Recombinant GPT2, coupled pyruvate oxidase/HRP Amplex Red fluorescence | AID 1671188, 2021 | hit rate 0.25% among 100,000 | Potency, µM (series often up to 57.7 µM), inactives show at the highest dose activity change, negative = inhibition, actives largely listed as inhibitors | Alanine aminotransferase 2 (Homo sapiens), Q8TD30; further: nearly all actives have a fitted effect of over 60% in size
Target sequence (Q8TD30 whole entry, looked up): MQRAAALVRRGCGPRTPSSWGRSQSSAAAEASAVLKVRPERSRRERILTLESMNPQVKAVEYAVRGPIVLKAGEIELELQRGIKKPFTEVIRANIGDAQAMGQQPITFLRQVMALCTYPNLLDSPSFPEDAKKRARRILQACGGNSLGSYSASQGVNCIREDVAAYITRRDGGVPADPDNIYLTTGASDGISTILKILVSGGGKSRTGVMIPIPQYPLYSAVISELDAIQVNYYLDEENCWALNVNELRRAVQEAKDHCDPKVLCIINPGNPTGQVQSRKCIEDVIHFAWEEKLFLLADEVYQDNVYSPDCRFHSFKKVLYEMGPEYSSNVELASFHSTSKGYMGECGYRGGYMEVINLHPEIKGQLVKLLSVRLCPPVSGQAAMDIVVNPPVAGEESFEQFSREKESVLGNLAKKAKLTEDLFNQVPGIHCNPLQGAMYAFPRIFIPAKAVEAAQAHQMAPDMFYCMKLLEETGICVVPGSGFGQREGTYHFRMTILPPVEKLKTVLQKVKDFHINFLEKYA
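Inhibition is scored from Amplex Red fluorescence generated when pyruvate oxidase and HRP act on pyruvate released by GPT2. Reactions contain 10ng/uL enzyme, 250uM a-KG and 2mM L-alanine and run 30 min at room temperature.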
3T3 cytotox – Cytotoxic Profiling in NIH 3T3 Cell Line of Diverse Libraries Using Quantitative High-Throughput Screening. hit rate 4.3% among 94,000. NIH 3T3 viability, CellTiter-Glo ATP luminescence, 48-72 h. Potency, µM (series often up to 96.7 µM), for the others: at the top dose activity change, negative = cytotoxicity, hits mostly inhibitors; further: nearly all actives have a fitted effect of over 55% in size
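Cytotoxicity is measured as loss of cellular ATP: NIH 3T3 cells (400/well) are exposed to compound for 48 or 72 hr at 37 °C, then CellTiter-Glo luminescence is imaged after 10 min at room temperature.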
HEK293 tox – Cytotoxic Profiling in HEK 293 Cell Line of Diverse Libraries Using Quantitative High-Throughput Screening; HEK 293 viability, ATP luminescence (CellTiter-Glo), 48-72 h; Potency, µM (series often up to 115 µM), inactives show at the top dose activity change, negative = cytotoxicity, hits mostly inhibitors; hit rate 6.6% among 94,000; AID 1345083, 2018; further: nearly all actives have a fitted effect of over 60% in size
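Viability of HEK 293 cells, plated at 250 cells/well, was judged by cellular ATP after compound treatment for 48 or 72 hr. Luminescence was imaged 10 min after CellTiter-Glo addition at room temperature.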
An asterisk follows results filed as active; i = inactive; ? = inconclusive; . = no result shown; ! = repeats disagree; [ ] = remark or other dose. Unless noted, the call rests on the fitted dose curve; in most records, active means well fitted curve in the direction sought with a large enough effect; inconclusive means small, poorly fitted or top-dose-only effect, or another doubt; inactive means no such curve, though single readings can be large; an effect the other way counts as inactive or inconclusive. On the % scale 0 is the no-effect control and ±100 the full control effect; potency means the concentration at half of the fitted maximal effect.

SMILES	Luciferase inh	hNpr1 antagonist	GPT2 inhibitor	3T3 cytotox	HEK293 tox
Clc1ccc(-c2nnc([C@H]3CCN(Cc4c[nH]c5ccccc45)C3)o2)cc1	i	-28.3%[70.6 µM]	0.9%[88.5 µM]	112µM*	?
CCOC(=O)[C@H]1C[C@]2(CCCCN(CCOC)C2=O)N(C(C)=O)[C@H]1c1ccco1	.	.	.	?	31.6µM*
c1ccc(OCc2noc(-c3ccc(NCC4CCCCO4)nc3)n2)cc1 (centres undefined)	?	-20.1%	4.4%	?	?
Cc1ccc(C(=O)NC2CCN(Cc3ccc(-c4ccsc4)cc3)C2)cc1 (centres undefined)	.	.	1.6%	-13.5%	-14.8%
O=C1COc2ccc(OCc3cccnc3)nc2CN1Cc1ccccc1F	i	?	4.4%[88.5 µM]	?	89.1µM*
Cc1ccc([S+](=O)([O-])NCCNC(=O)c2ccc(-c3cncnc3)cc2)cc1	.	.	.	-28.5%	-28.4%
O=C(NC1CC1)c1cc(-c2cccc(C(F)(F)F)c2)c2cccn2n1	.	.	i	?	35.5µM*
COCC(=O)NC[C@@H]1C=C(C)[C@H](Cc2nc3ccccc3[nH]2)C[C@H]1C(C)C	i	-22.0%[70.6 µM]	-0.6%[88.5 µM]	?	?
COc1ccc(OCC(=O)N2CCC(Cc3nc(-c4cnccn4)no3)CC2)cc1	i	-1.6%	i	?	-4.5%
O=C(c1nnc(CNc2ccc(OC(F)(F)F)cc2)n1-c1ccccc1)N1CCC[C@@H]1CN1CCCC1	i	3.0%	?	?	70.8µM*
CCCCn1c(=O)c(C(=O)N2CCCC(C)C2)nc2cccnc21 (centres undefined)	.	.	-2.0%[88.5 µM]	-21.5%[138 µM]	-15.0%[172 µM]
O=C(NCCc1ccc(Cl)cc1)C1CCN(C(=O)c2ccc(-c3cccs3)cc2)CC1	.	.	.	?	44.7µM*
O=C(NC1CCN(Cc2ccc(-c3ccsc3)cc2)C1)c1ccncc1 (centres undefined)	.	.	i	?	39.8µM*
CCc1cnc(N2CCC(COc3ccc4c(cnn4CCC(=O)O)c3)CC2)nc1	?	-0.5%[70.6 µM]	-2.0%[88.5 µM]	?	-6.4%[172 µM]
COc1ccccc1-c1ccnc(-c2nnc(C)n2Cc2ccncc2)c1	i	-1.8%[70.6 µM]	?	56.2µM*	-17.1%[172 µM]
CSCCNC(=O)C1CCN(c2nc3ncccc3o2)CC1	.	.	1.2%[88.5 µM]	-10.0%[138 µM]	-1.5%[172 µM]
CN1Cc2ccc(NCc3ccccc3)nc2C(C)(C(=O)Nc2ccccc2)C1 (centres undefined)	i	-28.4%[70.6 µM]	-2.0%[88.5 µM]	44.7µM*	63.1µM*
O=c1n(-c2ccc(Cl)cc2)nc2n1CCN(Cc1cccc3ccccc13)C2	.	.	0.4%	0.6%	-25.2%
Cc1cnc(NC(=O)c2ccc3c(c2)OCCN(c2ccccc2)C3)s1	?	-16.0%[70.6 µM]	i	?	?
Cc1cccc(-c2cccc(CN3CCC(NC(=O)Cc4cccc(Cl)c4)CC3)c2)c1	.	.	i	14.1µM*	20µM*
CC(C)c1ccc(CN2CC(CNc3cccnc3)C3(C2)CN(c2ccccc2)C3)cc1 (centres undefined)	i	?	-1.9%[88.5 µM]	35.5µM*	50.1µM*
O=C(C[C@@H]1CCNC[C@@H]1Cc1cc(-c2ccccc2)on1)N1CCc2ccccc2C1	i	-11.2%[70.6 µM]	4.9%[88.5 µM]	31.6µM*	39.8µM*
O=C(NC1CCCC1)NC1CCN(c2nccc(Nc3ccccc3F)n2)CC1	.	.	i	?	?
COc1ccc(CCNC(=O)c2ccc3nnc(-c4ccc([S+](C)(=O)[O-])cc4)n3c2)cc1	.	.	i	-22.5%	?
O=C(NCC12CCCC=C1N(Cc1ccccc1)C(=O)CC2)C1CCC1 (centres undefined)	i	1.0%	-3.2%	-8.5%	-14.5%
COc1cccc(C(=O)N2CC(Oc3ccccc3-c3nc(C4CC4)no3)C2)c1	i	?	-6.2%	?	?
O=C(/C=C/c1ccc(O)c(O)c1)OCCc1ccccc1	.	.	-3.1%	.	.
